Measured values as given in PubChem BioAssay (EPA / NIEHS).
Inconclusive results are not listed. Active and inactive are the calls of the source. The calls were made as follows, unless noted: active = hit-call score of the fitted dose curve at least 0.9, where 1 is the maximum; inconclusive = response in the unintended direction; inactive = score below 0.9.

Tests used:
[1] = biological target: Nuclear receptor subfamily 1 group I member 3 (Homo sapiens) (UniProt Q14994); experiment: ATG_CAR_TRANS: Attagene TRANS-FACTORIAL HepG2 Assay for human Constitutive Androstane Receptor (CAR) (AID 2282969); settings: HepG2 Attagene TRANS-FACTORIAL CAR reporter;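 also: activators raise reporter mRNA above DMSO so AC50 marks induction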
Sequence of Nuclear receptor subfamily 1 group I member 3 (Homo sapiens) (Q14994 whole entry, looked up, the tested form may be a part): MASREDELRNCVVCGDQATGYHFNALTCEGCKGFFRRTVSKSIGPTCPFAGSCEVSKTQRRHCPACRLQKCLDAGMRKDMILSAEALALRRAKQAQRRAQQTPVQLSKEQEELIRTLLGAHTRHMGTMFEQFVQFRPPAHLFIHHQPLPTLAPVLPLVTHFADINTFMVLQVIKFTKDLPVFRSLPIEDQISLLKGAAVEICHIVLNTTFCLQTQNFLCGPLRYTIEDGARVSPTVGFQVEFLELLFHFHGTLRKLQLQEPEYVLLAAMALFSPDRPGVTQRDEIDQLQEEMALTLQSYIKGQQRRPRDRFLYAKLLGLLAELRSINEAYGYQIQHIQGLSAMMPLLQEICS
Procedure, shortened: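 HepG2 cells transiently transfected with GAL4-UAS reporter units; TRANS format reads activity of exogenous chimeric NR-Gal4 protein. After 24 h dosing, reporter mRNA quantified by RT-PCR, 6-FAM labelling and capillary electrophoresis; gain of signal fitted against DMSO.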

[2] = biological target: X-box-binding protein 1 (Homo sapiens) (UniProt P17861); experiment: ATG_Xbp1_CIS: Attagene CIS-FACTORIAL HepG2 Assay for human X-box Binding Protein 1 (XBP1) (AID 2282972; active = hit-call score of the fitted dose curve at least 0.9, where 1 is the maximum; inactive = score below 0.9); settings: HepG2 XBP1 cis-element reporter, Attagene multiplex; actives raise or lower the signal
Sequence of X-box-binding protein 1 (Homo sapiens) (P17861 whole entry, looked up): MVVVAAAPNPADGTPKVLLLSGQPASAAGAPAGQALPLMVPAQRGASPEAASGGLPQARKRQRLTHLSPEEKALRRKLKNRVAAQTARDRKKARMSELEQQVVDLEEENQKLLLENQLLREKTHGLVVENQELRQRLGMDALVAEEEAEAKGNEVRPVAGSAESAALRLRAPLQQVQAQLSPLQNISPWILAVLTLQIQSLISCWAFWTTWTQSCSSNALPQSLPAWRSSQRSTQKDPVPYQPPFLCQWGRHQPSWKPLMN
Procedure, shortened: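 HepG2 cells transiently transfected with cis-regulated multiple reporter transcription units; endogenous transcription factor activity measured 24 hours after chemical dosing. Reporter mRNA quantified by RT-PCR, 6-FAM primer extension, HpaI digestion and capillary electrophoresis; bidirectional fitting versus DMSO.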

[3] = biological target: Oxysterols receptor LXR-beta (Homo sapiens) (UniProt P55055); experiment: ATG_LXRb_TRANS: Attagene TRANS-FACTORIAL HepG2 Assay for human Liver X Receptor beta (LXRb) (AID 2282981); settings: HepG2 Attagene TRANS GAL4-LXRb reporter, mRNA
Sequence of Oxysterols receptor LXR-beta (Homo sapiens) (P55055 whole entry, looked up, the tested form may be a part): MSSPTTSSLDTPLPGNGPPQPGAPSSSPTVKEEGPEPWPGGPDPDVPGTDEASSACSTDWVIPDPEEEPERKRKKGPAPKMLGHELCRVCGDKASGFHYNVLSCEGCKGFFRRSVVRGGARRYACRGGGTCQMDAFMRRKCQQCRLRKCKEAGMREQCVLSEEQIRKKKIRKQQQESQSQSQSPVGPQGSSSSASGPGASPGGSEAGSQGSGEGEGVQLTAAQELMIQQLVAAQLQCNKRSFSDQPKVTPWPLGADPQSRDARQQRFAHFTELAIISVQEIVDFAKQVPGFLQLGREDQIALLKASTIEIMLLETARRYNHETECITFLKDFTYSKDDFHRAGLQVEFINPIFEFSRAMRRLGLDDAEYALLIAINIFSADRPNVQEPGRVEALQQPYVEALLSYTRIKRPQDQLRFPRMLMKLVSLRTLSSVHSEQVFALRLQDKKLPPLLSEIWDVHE
Procedure, shortened: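 HepG2 cells transiently transfected with GAL4-UAS reporter units for chimeric NR-Gal4 proteins, dosed for 24 h. Reporter transcripts measured by RT-PCR and capillary electrophoresis; gain-of-signal fitting relative to DMSO.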

[4] = biological target: Hepatocyte nuclear factor 4-alpha (Homo sapiens) (UniProt P41235); experiment: ATG_HNF4a_TRANS: Attagene TRANS-FACTORIAL HepG2 Assay for human Hepatocyte Nuclear Factor 4 alpha (HNF4a) (AID 2282982); settings: HepG2 HNF4a transactivation reporter, mRNA readout
Procedure, shortened: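 HepG2 cells transiently transfected with HNF4a-Gal4 chimera and GAL4-UAS reporter units, dosed for 24 h. Reporter mRNA measured by RT-PCR, fluorescent primer extension and capillary electrophoresis; gain-of-signal fitted relative to DMSO.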

[5] = ATG_M_06_TRANS: Attagene TRANS-FACTORIAL HepG2 Assay for M06 Transcription Factor (Internal Marker) (AID 2282983); settings: HepG2 Attagene TRANS M06 internal marker reporter
Procedure, shortened: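 HepG2 cells transiently transfected with multiplexed GAL4-UAS reporter transcription units; after 24 h compound exposure, reporter mRNA measured by RT-PCR, FAM-labelled primer extension, HpaI digestion and capillary electrophoresis. Gain-of-signal fitted versus DMSO baseline; background control readout.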

[6] = ATG_M_32_TRANS: Attagene TRANS-FACTORIAL HepG2 Assay for M32 Transcription Factor (Internal Marker) (AID 2282984); settings: HepG2 Attagene TRANS M32 internal marker reporter
Procedure, shortened: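 HepG2 cells transiently transfected with GAL4-UAS reporter units, dosed for 24 hours. Reporter mRNA quantified by RT-PCR, 6-FAM labelling, HpaI digestion and capillary electrophoresis; internal-marker signal fitted upward relative to DMSO.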

[7] = biological target: Nuclear receptor subfamily 4 group A member 2 (Homo sapiens) (UniProt P43354); experiment: ATG_NURR1_TRANS: Attagene TRANS-FACTORIAL HepG2 Assay for human Nuclear Receptor Related Protein 1 (NURR1) (AID 2282985); settings: HepG2 Attagene TRANS reporter, mRNA readout
Sequence of Nuclear receptor subfamily 4 group A member 2 (Homo sapiens) (P43354 whole entry, looked up, the tested form may be a part): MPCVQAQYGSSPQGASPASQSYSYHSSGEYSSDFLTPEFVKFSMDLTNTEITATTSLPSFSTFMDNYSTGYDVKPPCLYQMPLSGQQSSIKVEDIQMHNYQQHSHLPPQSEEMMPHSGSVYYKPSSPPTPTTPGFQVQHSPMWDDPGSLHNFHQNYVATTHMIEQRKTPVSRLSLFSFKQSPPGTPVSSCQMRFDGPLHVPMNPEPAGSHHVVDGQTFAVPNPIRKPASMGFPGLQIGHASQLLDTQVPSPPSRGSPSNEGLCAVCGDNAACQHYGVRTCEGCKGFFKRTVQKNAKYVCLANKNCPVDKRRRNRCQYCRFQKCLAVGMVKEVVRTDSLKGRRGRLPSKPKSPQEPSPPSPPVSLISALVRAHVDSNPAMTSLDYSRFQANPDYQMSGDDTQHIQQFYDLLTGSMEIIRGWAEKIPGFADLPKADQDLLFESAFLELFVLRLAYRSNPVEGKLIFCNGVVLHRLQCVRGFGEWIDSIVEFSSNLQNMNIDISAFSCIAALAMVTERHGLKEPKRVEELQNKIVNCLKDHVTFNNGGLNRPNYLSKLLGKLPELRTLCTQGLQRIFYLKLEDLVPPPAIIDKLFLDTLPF
Procedure, shortened: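 HepG2 cells transiently transfected with NURR1-Gal4 chimera and GAL4-UAS reporter units; after 24 hr compound exposure, reporter mRNA quantified by RT-PCR and capillary electrophoresis; gain of signal fitted against DMSO.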

[8] = biological target: Transcriptional activator Myb (Homo sapiens) (UniProt P10242); experiment: ATG_Myb_CIS: Attagene CIS-FACTORIAL HepG2 Assay for human Myeloblastosis (Myb) Proto-Oncogene Transcription Factor (AID 2282986; active = hit-call score of the fitted dose curve at least 0.9, where 1 is the maximum; inactive = score below 0.9); settings: HepG2 Attagene CIS-FACTORIAL Myb reporter transcription; actives raise or lower the signal
Sequence of Transcriptional activator Myb (Homo sapiens) (P10242 whole entry, looked up): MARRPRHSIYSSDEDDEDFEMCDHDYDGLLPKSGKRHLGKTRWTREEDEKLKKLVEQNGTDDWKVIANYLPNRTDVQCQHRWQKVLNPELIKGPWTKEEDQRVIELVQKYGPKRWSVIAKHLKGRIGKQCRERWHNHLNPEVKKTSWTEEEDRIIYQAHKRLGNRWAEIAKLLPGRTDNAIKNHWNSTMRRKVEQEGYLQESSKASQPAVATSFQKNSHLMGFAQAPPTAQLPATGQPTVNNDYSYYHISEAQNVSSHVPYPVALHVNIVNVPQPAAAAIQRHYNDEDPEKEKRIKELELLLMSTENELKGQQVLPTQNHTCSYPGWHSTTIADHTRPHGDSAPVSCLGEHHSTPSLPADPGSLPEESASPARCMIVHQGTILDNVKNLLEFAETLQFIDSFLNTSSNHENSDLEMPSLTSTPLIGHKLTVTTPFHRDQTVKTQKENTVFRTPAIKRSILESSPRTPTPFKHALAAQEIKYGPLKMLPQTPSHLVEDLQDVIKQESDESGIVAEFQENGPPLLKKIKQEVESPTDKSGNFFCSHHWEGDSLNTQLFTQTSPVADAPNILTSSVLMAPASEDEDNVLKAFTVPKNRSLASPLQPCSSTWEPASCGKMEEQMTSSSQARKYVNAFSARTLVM
Procedure, shortened: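 Transiently transfected HepG2 cells, treated 24 h. Reporter mRNA quantified by RT-PCR/capillary electrophoresis; bidirectional fit relative to DMSO.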

[9] = biological target: Nuclear respiratory factor 1 (Homo sapiens) (UniProt Q16656); experiment: ATG_NRF1_CIS: Attagene CIS-FACTORIAL HepG2 Assay for human Nuclear Respiratory Factor 1 (NRF1) Orphan Gene (AID 2282987; active = hit-call score of the fitted dose curve at least 0.9, where 1 is the maximum; inactive = score below 0.9); settings: HepG2 NRF1 cis-element reporter, Attagene multiplex; actives raise or lower the signal
Sequence of Nuclear respiratory factor 1 (Homo sapiens) (Q16656 whole entry, looked up, the tested form may be a part): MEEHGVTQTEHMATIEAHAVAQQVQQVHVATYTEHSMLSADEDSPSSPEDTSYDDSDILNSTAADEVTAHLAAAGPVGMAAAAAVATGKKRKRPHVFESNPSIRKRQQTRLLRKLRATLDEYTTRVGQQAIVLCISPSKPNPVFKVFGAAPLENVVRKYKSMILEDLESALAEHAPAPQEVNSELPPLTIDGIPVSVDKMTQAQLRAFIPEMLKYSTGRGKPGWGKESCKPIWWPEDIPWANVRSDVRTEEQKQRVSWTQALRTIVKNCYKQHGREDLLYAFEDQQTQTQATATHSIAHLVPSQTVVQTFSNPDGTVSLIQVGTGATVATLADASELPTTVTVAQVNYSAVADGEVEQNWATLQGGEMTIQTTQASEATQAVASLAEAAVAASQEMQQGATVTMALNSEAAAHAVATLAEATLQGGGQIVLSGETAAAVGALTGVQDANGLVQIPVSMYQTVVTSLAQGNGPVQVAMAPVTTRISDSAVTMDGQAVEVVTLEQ
Procedure, shortened: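 Cells (HepG2, transient MRTU transfection) are exposed to compound for 24 h, then RNA isolated and reporter mRNA amplified and fluorescently labelled. Fragments are separated by capillary electrophoresis; signal change is fitted bidirectionally relative to DMSO.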

[10] = ATG_NFI_CIS: Attagene CIS-FACTORIAL HepG2 Assay for human Nuclear Factor I (NFI) (AID 2282989; active = hit-call score of the fitted dose curve at least 0.9, where 1 is the maximum; inactive = score below 0.9); settings: HepG2 cis-regulatory reporter, NFI response element transcription; actives raise or lower the signal
Procedure, shortened: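 Endogenous TF activity in HepG2 cells transiently transfected with cis-element-driven multiplexed reporter units, read 24 h after dosing. Reporter mRNA quantified by RT-PCR, 6-FAM labelling, HpaI digestion and capillary electrophoresis; bidirectional fit versus DMSO.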

[11] = biological target: Myc proto-oncogene protein (Homo sapiens) (UniProt P01106); experiment: ATG_Myc_CIS: Attagene CIS-FACTORIAL HepG2 Assay for human Myelocytomatosis (Myc) Proto-Oncogene Transcription Factor (AID 2282990; active = hit-call score of the fitted dose curve at least 0.9, where 1 is the maximum; inactive = score below 0.9); settings: HepG2, Attagene cis-reporter transcription factor activity; actives raise or lower the signal
Sequence of Myc proto-oncogene protein (Homo sapiens) (P01106 whole entry, looked up): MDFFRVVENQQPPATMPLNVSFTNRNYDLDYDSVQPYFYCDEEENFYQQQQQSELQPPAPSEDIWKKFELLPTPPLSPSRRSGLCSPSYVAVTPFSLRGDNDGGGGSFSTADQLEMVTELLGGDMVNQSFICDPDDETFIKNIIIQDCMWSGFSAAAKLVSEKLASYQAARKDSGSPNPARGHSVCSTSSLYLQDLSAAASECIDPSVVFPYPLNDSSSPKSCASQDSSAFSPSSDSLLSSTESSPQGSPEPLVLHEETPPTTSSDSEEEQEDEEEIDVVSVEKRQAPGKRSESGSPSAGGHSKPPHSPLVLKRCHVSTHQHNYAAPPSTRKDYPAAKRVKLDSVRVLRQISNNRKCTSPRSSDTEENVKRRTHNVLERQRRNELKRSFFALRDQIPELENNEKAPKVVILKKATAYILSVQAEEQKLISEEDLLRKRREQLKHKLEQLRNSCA
Procedure, shortened: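 Transiently transfected HepG2 cells bearing cis-promoter reporter units for endogenous transcription factors; 24 h exposure. Reporter mRNA measured by RT-PCR, 6-FAM primer extension, HpaI cut and capillary electrophoresis; bidirectional fit relative to DMSO.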

[12] = ATG_GAL4_TRANS: Attagene TRANS-FACTORIAL HepG2 Assay for GAL4 (Internal Marker) (AID 2282976); settings: HepG2 Attagene TRANS GAL4 internal marker reporter
Procedure, shortened: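 HepG2 cells transiently transfected with multiplexed GAL4-UAS reporter constructs were dosed for 24 h. Reporter mRNA was measured by RT-PCR, 6-FAM primer extension, HpaI digestion and capillary electrophoresis, and gain of signal was fitted relative to DMSO.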

[13] = biological target: Bile acid receptor (Homo sapiens) (UniProt Q96RI1); experiment: ATG_FXR_TRANS: Attagene TRANS-FACTORIAL HepG2 Assay for Farnesoid X Receptor (FXR) (AID 2282979); settings: HepG2 Attagene TRANS FXR-GAL4 reporter transcription;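 also: hits raise reporter mRNA above DMSO so AC50 marks FXR activation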
Sequence of Bile acid receptor (Homo sapiens) (Q96RI1 whole entry, looked up, the tested form may be a part): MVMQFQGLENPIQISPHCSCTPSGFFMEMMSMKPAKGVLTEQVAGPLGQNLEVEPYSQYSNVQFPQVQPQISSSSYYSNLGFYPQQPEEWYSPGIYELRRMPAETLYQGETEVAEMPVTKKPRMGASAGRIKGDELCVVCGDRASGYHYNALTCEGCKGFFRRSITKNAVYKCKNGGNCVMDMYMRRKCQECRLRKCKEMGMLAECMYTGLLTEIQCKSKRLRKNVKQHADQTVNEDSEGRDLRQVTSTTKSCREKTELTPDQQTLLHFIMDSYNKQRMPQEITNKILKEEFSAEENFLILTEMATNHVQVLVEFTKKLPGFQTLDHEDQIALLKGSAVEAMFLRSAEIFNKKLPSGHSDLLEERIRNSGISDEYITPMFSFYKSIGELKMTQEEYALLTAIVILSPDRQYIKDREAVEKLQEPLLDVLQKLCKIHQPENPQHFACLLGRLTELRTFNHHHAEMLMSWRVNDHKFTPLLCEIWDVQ
Procedure, shortened: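 HepG2 cells transiently transfected with reporter constructs in which a chimeric FXR-GAL4 protein drives a GAL4-UAS reporter; 24 h compound exposure. Reporter mRNA measured by RT-PCR, FAM labelling, HpaI digestion and capillary electrophoresis; gain-of-signal versus DMSO.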

[14] = ATG_M_19_TRANS: Attagene TRANS-FACTORIAL HepG2 Assay for M19 Transcription Factor (Internal Marker) (AID 2282974); settings: HepG2 Attagene TRANS-FACTORIAL M19 internal marker reporter
Procedure, shortened: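 Reporter mRNA induction was measured in transfected HepG2 cells 24 h after dosing. Endpoint fitted upward relative to DMSO and serves as a background control within the multiplexed TRANS panel.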

[15] = biological target: Glucocorticoid receptor (Homo sapiens) (UniProt P04150); experiment: ATG_GR_TRANS: Attagene TRANS-FACTORIAL HepG2 Assay for human Glucocorticoid Receptor (GR) (AID 2282978); settings: HepG2 Attagene TRANS GR reporter, mRNA transcription;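 also: activators score as hits since higher reporter transcript over DMSO is fitted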
Sequence of Glucocorticoid receptor (Homo sapiens) (P04150 whole entry, looked up, the tested form may be a part): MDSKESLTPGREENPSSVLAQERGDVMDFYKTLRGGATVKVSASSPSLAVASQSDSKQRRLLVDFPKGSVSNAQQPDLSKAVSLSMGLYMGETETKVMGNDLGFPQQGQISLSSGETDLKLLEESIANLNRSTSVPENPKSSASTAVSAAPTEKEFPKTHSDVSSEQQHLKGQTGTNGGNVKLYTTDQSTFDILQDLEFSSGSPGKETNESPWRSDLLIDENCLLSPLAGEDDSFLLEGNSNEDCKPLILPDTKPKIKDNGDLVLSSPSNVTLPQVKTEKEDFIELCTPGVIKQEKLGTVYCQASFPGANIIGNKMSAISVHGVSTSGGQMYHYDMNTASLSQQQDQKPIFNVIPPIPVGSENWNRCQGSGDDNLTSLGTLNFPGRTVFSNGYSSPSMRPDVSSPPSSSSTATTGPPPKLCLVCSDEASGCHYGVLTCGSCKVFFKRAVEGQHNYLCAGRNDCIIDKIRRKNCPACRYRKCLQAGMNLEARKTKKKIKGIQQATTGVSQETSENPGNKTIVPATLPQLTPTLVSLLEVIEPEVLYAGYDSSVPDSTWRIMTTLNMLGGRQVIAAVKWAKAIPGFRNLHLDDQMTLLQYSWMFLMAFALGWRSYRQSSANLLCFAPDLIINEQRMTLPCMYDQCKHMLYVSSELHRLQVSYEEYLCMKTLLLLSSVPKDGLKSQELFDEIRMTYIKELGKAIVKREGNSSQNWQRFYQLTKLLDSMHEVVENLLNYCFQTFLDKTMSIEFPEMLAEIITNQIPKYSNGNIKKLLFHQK
Procedure, shortened: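 Reporter transcript levels, detected by fluorescence after RT-PCR and capillary electrophoresis, served as the endpoint. HepG2 cells bearing transfected GAL4-UAS reporters responsive to NR-GAL4 chimeras were incubated with compound 24 h; DMSO defined baseline.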

[16] = biological target: Androgen receptor (Homo sapiens) (UniProt P10275); experiment: ATG_AR_TRANS: Attagene TRANS-FACTORIAL HepG2 Assay for human Androgen Receptor (AR) (AID 2282973); settings: HepG2 Attagene TRANS-FACTORIAL AR reporter transcription
Procedure, shortened: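 HepG2 cells transiently transfected with multiplexed GAL4-UAS reporter units and chimeric NR-Gal4 fusion; 24 h compound exposure. Reporter mRNA measured by RT-PCR, 6-FAM labelling, HpaI digestion and capillary electrophoresis; gain-of-signal fitted relative to DMSO baseline.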

[17] = biological target: Oxysterols receptor LXR-alpha (Homo sapiens) (UniProt Q13133); experiment: ATG_LXRa_TRANS: Attagene TRANS-FACTORIAL HepG2 Assay for human Liver X Receptor alpha (LXRa) (AID 2282980); settings: HepG2 Attagene TRANS reporter, LXRa transactivation
Sequence of Oxysterols receptor LXR-alpha (Homo sapiens) (Q13133 whole entry, looked up, the tested form may be a part): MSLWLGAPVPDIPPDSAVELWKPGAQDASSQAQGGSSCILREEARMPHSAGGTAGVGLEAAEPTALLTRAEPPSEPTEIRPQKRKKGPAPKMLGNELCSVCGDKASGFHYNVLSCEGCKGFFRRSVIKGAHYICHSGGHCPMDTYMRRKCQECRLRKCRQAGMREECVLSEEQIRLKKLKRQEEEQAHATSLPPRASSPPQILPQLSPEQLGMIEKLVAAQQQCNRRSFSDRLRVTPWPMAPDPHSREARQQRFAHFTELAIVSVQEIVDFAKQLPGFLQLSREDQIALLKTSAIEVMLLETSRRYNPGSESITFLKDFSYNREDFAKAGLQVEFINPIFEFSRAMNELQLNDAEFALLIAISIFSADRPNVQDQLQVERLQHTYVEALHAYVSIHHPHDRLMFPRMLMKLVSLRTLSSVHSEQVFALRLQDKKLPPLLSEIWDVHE
Procedure, shortened: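 HepG2 cells were transiently transfected with multiplexed reporter units driven by chimeric LXRa–GAL4 fusion proteins, then dosed for 24 h. Reporter mRNA was quantified by RT-PCR, fluorescent labelling and capillary electrophoresis; gain of signal fitted against DMSO baseline.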

Measured: AC50

Nc1cccnc1
inactive: [1] | [2] | [3] | [4] | [5] | [6] | [7] | [8] | [9] | [10] | [11]

BrCc1ccc(Br)cc1
inactive: [1] | [2] | [12] | [13] | [5] | [7] | [8] | [9] | [10] | [11]

CC(C)(C)c1ccccc1O
inactive: [1] | [14] | [15] | [3] | [6]
active: [2] 165 µM | [7] 63.4 µM | [9] 100 µM | [10] 100 µM

Clc1cnc(Oc2ccc(Oc3ncc(Cl)cc3Cl)cc2)c(Cl)c1
inactive: [1] | [2] | [14] | [3] | [4] | [8] | [9] | [10] | [11]

CC(F)(F)CC(F)(F)F
inactive: [1] | [2] | [16] | [12] | [15] | [13] | [4] | [5] | [6] | [8] | [10] | [11]

Cc1cccc(OP(=O)(Oc2cccc(C)c2)Oc2cccc(C)c2)c1
inactive: [1] | [2] | [14] | [13] | [6] | [7] | [8] | [10] | [11]

Nc1ncn[nH]1
inactive: [1] | [2] | [5] | [8] | [9] | [10] | [11]

C=CC(=O)NC(C)(C)CC(C)=O
inactive: [1] | [2] | [12] | [17] | [3] | [4] | [5] | [6] | [9] | [10] | [11]

Cc1cc(Cl)ccc1OCCCC(=O)O
inactive: [1] | [2] | [16] | [12] | [15] | [17] | [5] | [6] | [7] | [8] | [9] | [10] | [11]

CC(C)O.CC(C)O.OCCN(CCO)CCO.OCCN(CCO)CCO.[Ti]
inactive: [1] | [2] | [12] | [17] | [3] | [5] | [6] | [8] | [9] | [10] | [11]
